A selection: hits, their analogues and other compounds. The true share with any hit is near 2.6%.
TLR4 MyD88 blk: blocks binding of human TLR4 to MyD88; O00206; Cell-based TLR4-MyD88 binding inhibition assay; inhibition, % at 10 µM; actives 0.06% (n = 16,000); AID 811; in the data active = inhibition above about 45%
NOTCH ag: agonists of NOTCH signaling; NOTCH signaling luciferase reporter cells, luminescence; activation, % at 2.5 µM; actives 0.4% (n = 15,000); in the data active = activation above about 2.2%
OPRK1 antag MB: antagonists of human kappa opioid receptor OPRK1, Maybridge library; P41145; OPRK1 cells, antagonist mode, fluorescence readout; inhibition, % at 9 µM; actives 0.4% (n = 16,000); in the data active = inhibition above about 50%
PME-1 Maybr inh: PME-1 (human) inhibition, Maybridge primary screen; Q9Y570; recombinant PME-1, FP-Rh probe fluorescence polarization; inhibition, % at 9 µM; actives 0.5% (n = 16,000); AID 2291; in the data active = inhibition above about 30%
Target sequence (Q9Y570 whole entry, looked up): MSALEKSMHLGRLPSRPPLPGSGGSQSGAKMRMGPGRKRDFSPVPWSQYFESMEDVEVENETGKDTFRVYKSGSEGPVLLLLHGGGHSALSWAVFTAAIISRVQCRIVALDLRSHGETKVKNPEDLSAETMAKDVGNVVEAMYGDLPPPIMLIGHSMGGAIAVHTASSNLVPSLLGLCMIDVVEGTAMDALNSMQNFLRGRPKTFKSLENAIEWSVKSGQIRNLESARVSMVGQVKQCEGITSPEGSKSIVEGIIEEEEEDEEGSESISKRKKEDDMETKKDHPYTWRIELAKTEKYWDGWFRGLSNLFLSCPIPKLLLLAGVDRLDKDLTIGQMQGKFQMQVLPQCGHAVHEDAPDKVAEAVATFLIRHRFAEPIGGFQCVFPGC
S1P1 agonist: S1P1 (human) receptor agonism; P21453; S1P1 agonist cell-based reporter assay; activation, % at 4.5 µM; actives 1.5% (n = 16,000); AID 1044; in the data active = activation above about 80%
Numbers stand for hits; . = inactive.

SMILES	TLR4 MyD88 blk	NOTCH ag	OPRK1 antag MB	PME-1 Maybr inh	S1P1 agonist
Cc1c(NC(=O)c2ccc(Cl)cc2)cc(-c2ccccc2)n1CCCN1CCOCC1	.	.	.	.	.
N#CC(C#N)=NNc1ccc(C(F)(F)F)cc1	.	.	.	.	115
N#CC(C#N)=NNc1ccc(OC(F)(F)F)cc1	.	.	.	.	109
CN(C)C(=O)Oc1nc(-c2cccs2)cc(C(F)(F)F)c1C#N	.	.	.	.	.

Screening results (PubChem)
